# The full ranking holds about 1,000 compounds; the median of “relative growth recovery (pomalidomide 10 uM = 100%, DMSO = 0%)” is about -1.6, and the highest 2% start at about 21. The list comes from a sample in which the highest values are over-represented; it also holds similar structures and randomly drawn compounds.
# Test system: HEK293FT dCK*-IKZF1
# Experiment: relative growth recovery (pomalidomide 10 uM = 100%, DMSO = 0%); higher = more growth rescue (IKZF1 fusion degradation)
# Details: compound concentration: 5 uM; AraC concentration: 0.3 uM; overnight pretreatment + 4 days AraC
# Procedure: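 Growth recovery screen of the molecular-glue-like (Specs) library. HEK293FT cells expressing a dCK*-IKZF1 fusion (primary) or dCK* alone (counter) were pretreated overnight with compound at 5 uM, then given 0.3 uM AraC for 4 days. Hoechst nuclei were counted by imaging. Primary: normalised to pomalidomide (100%) and DMSO (0%), mean of 2 replicates. Counter: normalised to no-AraC (100%) and AraC+DMSO (0%), single replicate.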
row,Compound,relative growth recovery
1,Cc1cc(C)c(S(=O)(=O)Nc2ccc(S(=O)(=O)Nc3ncccn3)cc2)c(C)c1,6.84%
2,O=C(O)CCCNc1cccc2c1C(=O)N(C1CCC(=O)NC1=O)C2=O (stereo unspecified),3.32%
3,CCOc1ccccc1OCC(=O)Nc1ccc(S(=O)(=O)Nc2ccccn2)cc1,-1.77%
4,Cn1cc(/C=C/C(=O)N2CCC(c3cc4ccccc4c(Nc4nccs4)n3)CC2)cn1,-18.7%
5,COc1cc(NS(=O)(=O)c2ccc(NC(=O)c3ccc(Br)o3)cc2)nc(OC)n1,2.29%
6,CCc1nccn1CC(=O)N1CCOC(c2cccc(Nc3ncc(C)s3)n2)C1 (stereo unspecified),0.35%
7,Cc1cc(NS(=O)(=O)c2ccc(NC(=O)c3cccnc3)cc2)nc(C)n1,1.28%
8,COCCNC(=O)C1(c2cccc(Nc3ncc(C)s3)n2)CCN(C(=O)C2CCCCC2)CC1,-5.38%
9,Cc1ccnc(NS(=O)(=O)c2ccc(NC(=O)Cc3ccc(Cl)cc3)cc2)n1,2.92%
10,Cc1cnc(Nc2cccc(C3CCCN3C(=O)CCCc3ccc(F)cc3)n2)s1 (stereo unspecified),0.955%
11,Cc1cc(C)nc(NS(=O)(=O)c2ccc(NC(=O)CSc3nc4c(cc3C#N)CCC4)cc2)n1,-6.17%
12,CCCOc1ccc(C(=O)Nc2ccc(S(=O)(=O)Nc3ncccn3)cc2)cc1,-3.33%
13,Nc1ccc(Oc2ccc3c(c2)C(=O)N(c2ccccc2)C3=O)cc1,2.54%
14,Cc1nc(Nc2cccc(C3CCCN3C(=O)CCOc3cccc(F)c3)n2)sc1C (stereo unspecified),8.19%
15,COc1ccccc1CCC(=O)N1CCC(c2cccc(Nc3ncc(C)s3)n2)CC1,19%
16,COc1ccc2[nH]c3nc(SCC(=O)Nc4cc(Cl)ccc4OC)nnc3c2c1,-18.5%
17,Cc1ccc(N2C(=O)c3ccc(Oc4ccc(N)cc4)cc3C2=O)cc1,-1.57%
18,O=C1CCC(N2C(=O)c3cccc(NC[C@H]4CC[C@H](C(=O)O)CC4)c3C2=O)C(=O)N1 (stereo partly specified),50.3%
19,COc1cc(NS(=O)(=O)c2ccc(NC(=O)C3CC3)cc2)nc(OC)n1,-1.71%
20,CC(C)(N)C(=O)N1CCC(CO)(c2cccc(Nc3ncc(-c4ccccc4)s3)n2)CC1,-19.1%
21,O=C(O)CCOCCNc1cccc2c1C(=O)N(C1CCC(=O)NC1=O)C2=O (stereo unspecified),-5.19%
